# According to paper PMC7862700, “An all-to-all approach to the identification of sequence-specific readers for epigenetic DNA modifications on cytosine”:
# What was measured:
# Test in all cases: DAPPL (digital affinity profiling via proximity ligation, sequencing); 10 mM Tris-HCl pH 7.5, 50 mM NaCl, 1 mM DTT, 4% glycerol, room temperature, 30 min; GST-TFs on glutathione beads, 16-mer random dsDNA library, 0.1% formaldehyde crosslink after washing; high values mean tight binding
# FEV = biological target: T1, FEV (Homo sapiens, UniProt Q99581 1-238); conditions: protein: recombinant; tags: N-terminal GST; dsDNA, one strand shown
# T1 sequence: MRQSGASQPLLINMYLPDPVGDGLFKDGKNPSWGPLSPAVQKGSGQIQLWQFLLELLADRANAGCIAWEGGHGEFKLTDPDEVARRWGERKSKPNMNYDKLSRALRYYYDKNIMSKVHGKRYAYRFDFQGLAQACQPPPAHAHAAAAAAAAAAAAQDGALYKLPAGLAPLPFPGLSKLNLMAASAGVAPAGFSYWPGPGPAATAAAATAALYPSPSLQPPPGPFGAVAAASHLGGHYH
# How it was run: (§1)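 Pools of DNA-barcoded human transcription factors, expressed in yeast as GST fusions on glutathione beads and combined with a tag-only sample, were incubated with 200 nmole of a 16-mer random double-stranded DNA library. Incubation took 30 min at room temperature in Tris/NaCl/DTT/glycerol buffer and was followed by washing, 0.1% formaldehyde crosslinking, proximity ligation (BsaI/T4 ligase, 1 h, 37 °C), PCR amplification and sequencing on an Illumina NextSeq500. Binding signal is the ratio of a hexamer's read frequency for a factor to its frequency for the tag-only sample.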
# ETV5 = ETV5 (Homo sapiens, UniProt P41161 1-510); conditions: protein: recombinant; tags: N-terminal GST; dsDNA, one strand shown
# Sequence of ETV5 (P41161 whole entry): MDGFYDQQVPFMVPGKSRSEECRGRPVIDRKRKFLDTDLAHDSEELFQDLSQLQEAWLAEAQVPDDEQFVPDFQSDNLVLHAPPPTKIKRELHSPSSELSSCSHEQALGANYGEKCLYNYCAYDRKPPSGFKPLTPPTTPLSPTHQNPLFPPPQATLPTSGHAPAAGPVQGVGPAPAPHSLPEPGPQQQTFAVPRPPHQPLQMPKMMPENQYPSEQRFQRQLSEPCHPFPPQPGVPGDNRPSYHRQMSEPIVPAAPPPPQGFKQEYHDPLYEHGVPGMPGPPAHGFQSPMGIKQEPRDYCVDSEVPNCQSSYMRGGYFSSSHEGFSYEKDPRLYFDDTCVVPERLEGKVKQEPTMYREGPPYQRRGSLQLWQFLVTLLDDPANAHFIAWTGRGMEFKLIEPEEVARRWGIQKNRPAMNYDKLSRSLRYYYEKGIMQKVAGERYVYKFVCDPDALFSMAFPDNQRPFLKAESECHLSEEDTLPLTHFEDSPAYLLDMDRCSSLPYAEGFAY
# How it was run: as §1
# HSF1 = HSF1 (Homo sapiens, UniProt Q00613 1-529); conditions: protein: recombinant; tags: N-terminal GST; chain copies: 3; dsDNA, one strand shown
# Sequence of HSF1 (Q00613 whole entry): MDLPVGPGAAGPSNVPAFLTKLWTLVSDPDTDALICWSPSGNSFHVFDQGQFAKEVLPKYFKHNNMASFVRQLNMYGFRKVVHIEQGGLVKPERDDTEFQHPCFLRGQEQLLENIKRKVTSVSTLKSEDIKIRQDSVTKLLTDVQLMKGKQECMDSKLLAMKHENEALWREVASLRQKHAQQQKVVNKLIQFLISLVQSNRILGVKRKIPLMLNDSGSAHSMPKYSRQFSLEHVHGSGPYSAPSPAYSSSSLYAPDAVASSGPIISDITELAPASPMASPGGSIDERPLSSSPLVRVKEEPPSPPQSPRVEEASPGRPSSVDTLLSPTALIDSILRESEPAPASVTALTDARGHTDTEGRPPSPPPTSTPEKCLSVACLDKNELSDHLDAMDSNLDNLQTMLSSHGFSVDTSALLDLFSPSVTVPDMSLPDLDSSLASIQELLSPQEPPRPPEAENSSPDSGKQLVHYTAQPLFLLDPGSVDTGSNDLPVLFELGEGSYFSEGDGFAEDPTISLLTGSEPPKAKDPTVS
# How it was run: as §1
# SPIC = biological target: T2, SPIC (Homo sapiens, UniProt Q8N5J4 1-248); conditions: protein: recombinant; tags: N-terminal GST; dsDNA, one strand shown
# T2 sequence: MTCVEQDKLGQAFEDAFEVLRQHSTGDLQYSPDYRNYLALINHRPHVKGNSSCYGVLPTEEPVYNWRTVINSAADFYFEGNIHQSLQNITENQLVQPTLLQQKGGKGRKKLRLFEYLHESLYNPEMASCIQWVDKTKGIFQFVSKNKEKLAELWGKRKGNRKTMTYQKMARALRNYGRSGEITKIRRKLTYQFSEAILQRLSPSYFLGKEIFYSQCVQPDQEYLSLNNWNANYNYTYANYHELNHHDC
# How it was run: as §1
# ELF4 = ELF4 (Homo sapiens, UniProt Q99607 1-663); conditions: protein: recombinant; tags: N-terminal GST; dsDNA, one strand shown
# Sequence of ELF4 (Q99607 whole entry): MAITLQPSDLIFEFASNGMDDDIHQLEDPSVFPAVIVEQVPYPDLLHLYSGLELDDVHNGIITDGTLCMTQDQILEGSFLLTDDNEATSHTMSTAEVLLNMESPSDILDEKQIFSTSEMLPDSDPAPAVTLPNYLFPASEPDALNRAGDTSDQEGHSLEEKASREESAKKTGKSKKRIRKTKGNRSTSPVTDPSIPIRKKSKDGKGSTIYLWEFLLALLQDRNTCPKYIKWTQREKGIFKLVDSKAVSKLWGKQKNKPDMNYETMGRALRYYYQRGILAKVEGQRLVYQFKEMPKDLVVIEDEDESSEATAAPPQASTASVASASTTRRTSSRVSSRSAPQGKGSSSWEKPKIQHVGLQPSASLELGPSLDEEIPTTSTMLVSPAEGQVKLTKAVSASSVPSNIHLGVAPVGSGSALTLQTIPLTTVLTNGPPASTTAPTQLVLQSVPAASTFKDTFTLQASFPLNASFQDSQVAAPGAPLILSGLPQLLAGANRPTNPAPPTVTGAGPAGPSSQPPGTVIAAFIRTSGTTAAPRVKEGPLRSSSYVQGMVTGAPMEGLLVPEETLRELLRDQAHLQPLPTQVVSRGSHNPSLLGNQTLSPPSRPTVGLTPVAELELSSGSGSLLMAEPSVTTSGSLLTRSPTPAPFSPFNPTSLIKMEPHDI
# How it was run: as §1
# ELK4 = biological target: T3, ELK4 (Homo sapiens, UniProt P28324-2 1-405); conditions: protein: recombinant; tags: N-terminal GST; dsDNA, one strand shown
# T3 sequence: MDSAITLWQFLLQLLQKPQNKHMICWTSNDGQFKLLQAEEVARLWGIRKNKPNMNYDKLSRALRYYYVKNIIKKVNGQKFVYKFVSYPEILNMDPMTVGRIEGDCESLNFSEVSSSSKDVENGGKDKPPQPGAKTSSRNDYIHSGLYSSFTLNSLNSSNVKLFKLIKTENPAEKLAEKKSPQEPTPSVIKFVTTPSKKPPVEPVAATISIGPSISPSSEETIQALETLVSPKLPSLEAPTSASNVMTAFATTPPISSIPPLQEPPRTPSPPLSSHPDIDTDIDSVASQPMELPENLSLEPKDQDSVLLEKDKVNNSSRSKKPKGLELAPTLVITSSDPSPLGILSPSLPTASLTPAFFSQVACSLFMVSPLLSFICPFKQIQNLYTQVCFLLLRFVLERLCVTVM
# How it was run: as §1
# ETV2 = biological target: T4, ETV2 (Homo sapiens, UniProt O00321 1-342); conditions: protein: recombinant; tags: N-terminal GST; dsDNA, one strand shown
# T4 sequence: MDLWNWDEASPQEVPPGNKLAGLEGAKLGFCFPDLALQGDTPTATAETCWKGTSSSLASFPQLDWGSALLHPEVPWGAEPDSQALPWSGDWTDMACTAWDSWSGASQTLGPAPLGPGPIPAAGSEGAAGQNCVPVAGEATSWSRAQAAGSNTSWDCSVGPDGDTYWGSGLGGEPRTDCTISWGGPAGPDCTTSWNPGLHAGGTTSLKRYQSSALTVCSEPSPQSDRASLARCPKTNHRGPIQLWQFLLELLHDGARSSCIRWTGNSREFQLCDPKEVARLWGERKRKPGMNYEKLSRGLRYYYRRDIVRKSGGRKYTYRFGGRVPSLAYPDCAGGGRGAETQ
# How it was run: as §1
# ELF3 = biological target: T5, ELF3 (Homo sapiens, UniProt P78545 1-371); conditions: protein: recombinant; tags: N-terminal GST; dsDNA, one strand shown
# T5 sequence: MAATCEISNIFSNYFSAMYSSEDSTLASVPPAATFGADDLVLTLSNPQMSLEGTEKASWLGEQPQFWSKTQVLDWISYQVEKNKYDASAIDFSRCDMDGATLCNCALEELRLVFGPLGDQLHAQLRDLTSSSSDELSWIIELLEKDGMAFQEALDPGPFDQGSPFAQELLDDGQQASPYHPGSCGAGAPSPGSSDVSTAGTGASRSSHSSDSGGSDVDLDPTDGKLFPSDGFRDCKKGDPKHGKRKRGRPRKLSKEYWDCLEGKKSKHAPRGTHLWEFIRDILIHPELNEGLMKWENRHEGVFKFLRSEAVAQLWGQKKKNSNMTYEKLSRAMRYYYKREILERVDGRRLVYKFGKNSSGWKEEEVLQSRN
# How it was run: as §1
# CRX = CRX (Homo sapiens, UniProt O43186 1-299); conditions: protein: recombinant; tags: N-terminal GST; dsDNA, one strand shown
# Sequence of CRX (O43186 whole entry): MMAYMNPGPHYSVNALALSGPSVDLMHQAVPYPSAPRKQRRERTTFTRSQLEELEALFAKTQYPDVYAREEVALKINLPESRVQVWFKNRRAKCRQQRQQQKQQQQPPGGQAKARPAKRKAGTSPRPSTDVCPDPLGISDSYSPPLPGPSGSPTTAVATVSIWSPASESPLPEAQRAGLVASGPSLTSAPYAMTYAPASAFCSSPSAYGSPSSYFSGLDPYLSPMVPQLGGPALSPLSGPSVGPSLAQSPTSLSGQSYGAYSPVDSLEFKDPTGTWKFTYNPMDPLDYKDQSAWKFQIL
# How it was run: as §1
# ETV1 = ETV1 (Homo sapiens, UniProt P50549 1-477); conditions: protein: recombinant; tags: N-terminal GST; dsDNA, one strand shown
# Sequence of ETV1 (P50549 whole entry): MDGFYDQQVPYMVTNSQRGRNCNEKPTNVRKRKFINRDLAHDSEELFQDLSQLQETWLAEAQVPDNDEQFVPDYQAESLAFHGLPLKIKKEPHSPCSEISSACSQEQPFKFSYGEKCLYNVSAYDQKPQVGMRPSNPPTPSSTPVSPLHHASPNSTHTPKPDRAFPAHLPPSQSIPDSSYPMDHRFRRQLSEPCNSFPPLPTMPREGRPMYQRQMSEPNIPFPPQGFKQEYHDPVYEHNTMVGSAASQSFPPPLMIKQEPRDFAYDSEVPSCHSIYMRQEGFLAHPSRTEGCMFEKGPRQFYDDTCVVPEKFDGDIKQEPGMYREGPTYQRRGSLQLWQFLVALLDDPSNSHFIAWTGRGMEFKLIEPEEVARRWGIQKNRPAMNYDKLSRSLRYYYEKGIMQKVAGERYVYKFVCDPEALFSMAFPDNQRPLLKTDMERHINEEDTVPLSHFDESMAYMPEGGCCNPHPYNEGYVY
# How it was run: as §1
# ERF = biological target: T6, ERF (Homo sapiens, UniProt P50548 1-548); conditions: protein: recombinant; tags: N-terminal GST; dsDNA, one strand shown
# T6 sequence: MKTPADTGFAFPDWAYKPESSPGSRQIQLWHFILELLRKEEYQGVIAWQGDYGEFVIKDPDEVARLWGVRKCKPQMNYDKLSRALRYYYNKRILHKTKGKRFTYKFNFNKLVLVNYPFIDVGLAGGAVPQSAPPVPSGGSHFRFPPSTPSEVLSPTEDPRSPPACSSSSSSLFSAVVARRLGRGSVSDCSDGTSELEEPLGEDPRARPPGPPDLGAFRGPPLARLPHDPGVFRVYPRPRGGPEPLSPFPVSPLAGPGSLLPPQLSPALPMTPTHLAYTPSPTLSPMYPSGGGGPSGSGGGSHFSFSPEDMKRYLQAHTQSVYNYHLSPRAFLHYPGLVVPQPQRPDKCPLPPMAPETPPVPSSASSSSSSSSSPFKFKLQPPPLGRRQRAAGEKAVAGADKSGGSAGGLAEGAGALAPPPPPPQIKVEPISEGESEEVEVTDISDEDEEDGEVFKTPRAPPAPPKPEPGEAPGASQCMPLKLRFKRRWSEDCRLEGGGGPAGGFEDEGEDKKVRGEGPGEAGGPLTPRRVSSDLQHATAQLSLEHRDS
# How it was run: as §1
# ETV3L = biological target: T7, ETV3L (Homo sapiens, UniProt Q6ZN32 1-361); conditions: protein: recombinant; tags: N-terminal GST; dsDNA, one strand shown
# T7 sequence: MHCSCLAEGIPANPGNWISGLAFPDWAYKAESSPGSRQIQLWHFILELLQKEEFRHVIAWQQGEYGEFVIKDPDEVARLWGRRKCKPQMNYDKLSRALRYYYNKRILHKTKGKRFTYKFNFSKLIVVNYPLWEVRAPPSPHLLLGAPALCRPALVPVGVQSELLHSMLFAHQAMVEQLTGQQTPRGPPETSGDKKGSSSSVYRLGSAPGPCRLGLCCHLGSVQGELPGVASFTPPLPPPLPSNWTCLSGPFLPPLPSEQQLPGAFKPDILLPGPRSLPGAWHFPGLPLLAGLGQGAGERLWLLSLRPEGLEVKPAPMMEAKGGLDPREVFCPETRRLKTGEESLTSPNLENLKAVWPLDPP
# How it was run: as §1
# ETS2 = biological target: T8, ETS2 (Homo sapiens, UniProt P15036 1-469); conditions: protein: recombinant; tags: N-terminal GST; dsDNA, one strand shown
# T8 sequence: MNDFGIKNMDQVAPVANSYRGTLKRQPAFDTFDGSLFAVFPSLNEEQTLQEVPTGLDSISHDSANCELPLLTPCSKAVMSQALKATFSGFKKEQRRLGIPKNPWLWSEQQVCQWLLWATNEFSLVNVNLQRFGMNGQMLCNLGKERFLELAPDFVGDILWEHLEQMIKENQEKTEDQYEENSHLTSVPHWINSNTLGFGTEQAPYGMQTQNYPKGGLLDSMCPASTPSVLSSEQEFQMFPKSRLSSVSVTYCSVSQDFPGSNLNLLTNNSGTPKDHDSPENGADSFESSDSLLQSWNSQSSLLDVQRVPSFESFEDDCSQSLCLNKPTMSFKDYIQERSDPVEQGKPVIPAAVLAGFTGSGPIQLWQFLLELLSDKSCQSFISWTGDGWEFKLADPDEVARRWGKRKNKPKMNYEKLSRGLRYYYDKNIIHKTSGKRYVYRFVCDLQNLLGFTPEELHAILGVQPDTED
# How it was run: as §1
# SPDEF = biological target: T9, SPDEF (Homo sapiens, UniProt O95238 1-335); conditions: protein: recombinant; tags: N-terminal GST; dsDNA, one strand shown
# T9 sequence: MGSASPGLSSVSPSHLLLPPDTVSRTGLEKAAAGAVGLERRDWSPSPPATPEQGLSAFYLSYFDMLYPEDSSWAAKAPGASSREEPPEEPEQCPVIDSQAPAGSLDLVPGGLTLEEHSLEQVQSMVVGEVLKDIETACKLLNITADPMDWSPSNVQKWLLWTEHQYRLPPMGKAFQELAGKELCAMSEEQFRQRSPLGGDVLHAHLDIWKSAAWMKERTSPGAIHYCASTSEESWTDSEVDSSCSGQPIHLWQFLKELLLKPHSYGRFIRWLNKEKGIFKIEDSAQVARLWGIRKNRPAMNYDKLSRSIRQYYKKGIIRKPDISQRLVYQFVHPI
# How it was run: as §1
# ETV7 = biological target: T10, ETV7 (Homo sapiens, UniProt Q9Y603 1-341); conditions: protein: recombinant; tags: N-terminal GST; dsDNA, one strand shown
# T10 sequence: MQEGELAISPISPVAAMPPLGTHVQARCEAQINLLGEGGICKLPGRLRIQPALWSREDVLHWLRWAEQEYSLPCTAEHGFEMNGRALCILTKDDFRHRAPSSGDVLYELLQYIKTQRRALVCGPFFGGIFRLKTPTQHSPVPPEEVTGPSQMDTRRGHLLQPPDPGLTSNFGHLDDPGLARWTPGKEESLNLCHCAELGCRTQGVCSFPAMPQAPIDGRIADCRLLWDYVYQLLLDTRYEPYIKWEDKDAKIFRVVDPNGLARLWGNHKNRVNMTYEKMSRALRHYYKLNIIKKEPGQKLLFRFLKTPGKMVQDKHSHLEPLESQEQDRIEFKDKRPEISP
# How it was run: as §1
# ELF5 = biological target: T11, ELF5 (Homo sapiens, UniProt Q9UKW6-2 1-255); conditions: protein: recombinant; tags: N-terminal GST; dsDNA, one strand shown
# T11 sequence: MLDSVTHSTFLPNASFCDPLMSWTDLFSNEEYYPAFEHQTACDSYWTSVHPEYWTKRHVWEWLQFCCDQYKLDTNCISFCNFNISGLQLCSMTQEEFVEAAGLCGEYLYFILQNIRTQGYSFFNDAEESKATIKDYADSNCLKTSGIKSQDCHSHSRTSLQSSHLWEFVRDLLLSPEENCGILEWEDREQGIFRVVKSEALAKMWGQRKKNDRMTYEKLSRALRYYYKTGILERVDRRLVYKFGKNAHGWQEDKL
# How it was run: as §1
# ETV3 = biological target: T12, ETV3 (Homo sapiens, UniProt P41162-2 1-143); conditions: protein: recombinant; tags: N-terminal GST; dsDNA, one strand shown
# T12 sequence: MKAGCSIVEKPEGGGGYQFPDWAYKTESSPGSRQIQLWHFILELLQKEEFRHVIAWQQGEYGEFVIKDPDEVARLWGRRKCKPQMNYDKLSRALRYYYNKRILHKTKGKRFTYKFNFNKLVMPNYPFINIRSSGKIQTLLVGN
# How it was run: as §1
# ETV6 = ETV6 (Homo sapiens, UniProt P41212 1-452); conditions: protein: recombinant; tags: N-terminal GST; dsDNA, one strand shown
# Sequence of ETV6 (P41212 whole entry): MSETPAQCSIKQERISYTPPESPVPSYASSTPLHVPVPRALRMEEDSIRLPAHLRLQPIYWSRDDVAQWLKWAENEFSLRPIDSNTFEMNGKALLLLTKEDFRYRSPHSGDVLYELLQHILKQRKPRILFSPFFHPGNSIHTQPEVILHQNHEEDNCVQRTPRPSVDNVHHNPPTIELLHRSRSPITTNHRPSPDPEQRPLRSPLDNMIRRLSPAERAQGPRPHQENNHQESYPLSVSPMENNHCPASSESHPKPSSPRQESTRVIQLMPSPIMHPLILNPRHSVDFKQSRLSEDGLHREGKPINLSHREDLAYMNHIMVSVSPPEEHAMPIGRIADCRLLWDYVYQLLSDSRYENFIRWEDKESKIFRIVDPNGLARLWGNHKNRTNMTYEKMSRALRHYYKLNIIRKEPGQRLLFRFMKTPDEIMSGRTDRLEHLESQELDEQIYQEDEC
# How it was run: as §1
sequence,measurement,setting,value
ACCCGC,binding signal,FEV,"1.24 fold enrichment (6-mer frequency, TF over GST control)"
same,binding signal,ETV5,"1.24 fold enrichment (6-mer frequency, TF over GST control)"
same,binding signal,HSF1,"1.13 fold enrichment (6-mer frequency, TF over GST control)"
same,binding signal,SPIC,"1.16 fold enrichment (6-mer frequency, TF over GST control)"
same,binding signal,ELF4,"1.35 fold enrichment (6-mer frequency, TF over GST control)"
same,binding signal,ELK4,"1.39 fold enrichment (6-mer frequency, TF over GST control)"
same,binding signal,ETV2,"1.24 fold enrichment (6-mer frequency, TF over GST control)"
same,binding signal,ELF3,"1.15 fold enrichment (6-mer frequency, TF over GST control)"
same,binding signal,CRX,"1.1 fold enrichment (6-mer frequency, TF over GST control)"
same,binding signal,ETV1,"1.27 fold enrichment (6-mer frequency, TF over GST control)"
same,binding signal,ERF,"1.27 fold enrichment (6-mer frequency, TF over GST control)"
same,binding signal,ETV3L,"1.34 fold enrichment (6-mer frequency, TF over GST control)"
same,binding signal,ETS2,"1.15 fold enrichment (6-mer frequency, TF over GST control)"
same,binding signal,SPDEF,"1.16 fold enrichment (6-mer frequency, TF over GST control)"
same,binding signal,ETV7,"1.18 fold enrichment (6-mer frequency, TF over GST control)"
same,binding signal,ELF5,"1.25 fold enrichment (6-mer frequency, TF over GST control)"
same,binding signal,ETV3,"1.28 fold enrichment (6-mer frequency, TF over GST control)"
same,binding signal,ETV6,"1.32 fold enrichment (6-mer frequency, TF over GST control)"
